Assay results taken from PubChem BioAssay AID488852 (National Center for Advancing Translational Sciences (NCATS), 2010).
Active and inactive are the calls of the source. The call rests on the fitted dose curve; in most records, active means well fitted curve in the direction sought with a large enough effect; inconclusive means small, poorly fitted or top-dose-only effect, or another doubt; inactive means no such curve, though single readings can be large or run the other way.

Molecular target: Lysosomal acid glucosylceramidase (Homo sapiens) (UniProt P04062)
Assay: qHTS Assay for Inhibitors and Activators of N370S glucocerebrosidase as a Potential Chaperone Treatment of Gaucher Disease: Activity in N370S Spleen Homogenate Confirmation Using Alternate Substrate for Probe SAR
Conditions: N370S patient spleen homogenate, resorufin-glucoside fluorescence; series mostly up to 57.5 µM
Text: NIH Chemical Genomics Center [NCGC] NIH Molecular Libraries Probe Production Centers Network [MLPCN] MLPCN Grant: MH086442-01 Assay Submitter (PI): Wei Zheng Glucocerebrosidase (GC) catalyzes the hydrolysis of beta-glucocerebroside to glucose and ceramide in lysosomes. Mutations in the glucocerebrosidase gene result in Gaucher disease, an autosomal recessive lysosomal storage disorder. Many of the mutations encountered in patients with Gaucher disease are missense alterations that may cause misfolding, decreased stability and/or mistrafficking of this lysosomal protein. […] These inhibitors include iminosugar analogs and three non-iminosugar inhibitors identified from a previous HTS of 62,000 compounds with the wild type recombinant enzyme. However, the enhancement of enzyme activity by the chaperone action of an enzyme inhibitor must be balanced against the direct inhibition of the enzyme. An enzyme activator could also function as a chaperone by binding to the enzyme and helping to correct its misfolding and mistrafficking. While activators for GC have not yet been identified, they may have better therapeutic potential than inhibitors. Therefore the discovery and development of chemical activators may provide a new strategy for the chaperone therapy. We have optimized a new assay using N370S mutant GC derived from the spleen of a Gaucher patient. […] In addition, the MLPCN compound library has expanded, which increases the chance of finding new and better probes. This confirmation assay tests for compound activity in spleen homogenate from a patient homozygous for the N370S mutation using an alternate resorufin-based substrate.
NCGC Assay Protocol Summary: This is a fluorogenic enzyme assay with resorufin-beta-D-glucopyranoside as the substrate and mutant N370S glucocerebrosidase from human spleen homogenate as the enzyme preparation. Upon the hydrolysis of this fluorogenic substrate, the resulting product, […] which can be detected by a standard fluorescence plate reader. Data were normalized to the controls for basal activity (without enzyme) and 100% activity (with enzyme). The AC50 values were determined from concentration-response data modeled with the standard Hill equation. Assay buffer: 50 mM citric acid (titrated with potassium phosphate to pH 5.0), 100 mM potassium chloride, 10 mM sodium chloride, 1 mM magnesium chloride, 0.01% Tween-20. 1536-well assay protocol: (1) Add 2 ul/well of spleen homogenate (27 ug final) (2) Add 23 nL compounds in DMSO solution. The final titration was 0.5 nM to 58 uM. (3) Add 2 ul of substrate (1 mM final) (4) Incubate at 37C for 40 min. (5) Add 2 ul stop solution (1M NaOH and 1M Glycine mixture, pH 10) (6) Detect the assay plate in a ViewLux plate reader (PerkinElmer) with Ex=365 nm and Em=440nm. Keywords: Glucocerebrosidase, beta-glucosidase, Gaucher Disease, pharmacological chaperone, chaperone therapy, high throughput screening, glucocerebrosidase inhibitor, MLSMR, MLSCN, NIH Roadmap, qHTS and NCGC

Lysosomal acid glucosylceramidase (Homo sapiens), sequence (P04062 whole entry N409S): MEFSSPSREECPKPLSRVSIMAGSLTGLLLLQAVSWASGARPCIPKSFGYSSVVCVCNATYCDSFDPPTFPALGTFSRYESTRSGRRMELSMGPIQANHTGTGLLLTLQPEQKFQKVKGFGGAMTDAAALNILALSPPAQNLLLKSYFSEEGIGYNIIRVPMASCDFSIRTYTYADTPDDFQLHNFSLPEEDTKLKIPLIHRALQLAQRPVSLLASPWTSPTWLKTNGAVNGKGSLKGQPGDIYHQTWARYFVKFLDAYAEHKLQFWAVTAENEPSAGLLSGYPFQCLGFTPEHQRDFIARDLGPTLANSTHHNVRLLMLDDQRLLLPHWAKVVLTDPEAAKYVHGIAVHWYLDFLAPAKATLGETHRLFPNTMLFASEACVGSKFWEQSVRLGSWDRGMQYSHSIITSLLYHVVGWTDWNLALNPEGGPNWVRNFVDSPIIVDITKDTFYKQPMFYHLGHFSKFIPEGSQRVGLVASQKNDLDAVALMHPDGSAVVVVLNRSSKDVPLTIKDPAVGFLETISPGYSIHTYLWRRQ

outcome, inactive:
Cc1cc(C)n2ncc(C(=O)Nc3ccccc3C)c2n1, Cc1cc(C)n2ncc(C(=O)Nc3ccc(S(C)(=O)=O)cc3)c2n1, Cc1cc(C)n2ncc(C(=O)NCC(C)C)c2n1, COc1ccc(NC(=O)c2cnn3c(C)cc(C)nc23)cc1OC, Cc1cc(C)n2ncc(C(=O)Nc3ccc4c(c3)OCO4)c2n1, CC(=O)c1cccc(NC(=O)c2cnn3c(C)cc(C)nc23)c1, Cc1cc(C)n2ncc(C(=O)Nc3ccc(C#N)cc3)c2n1, COc1ccc(NC(=O)c2cnn3c(C)cc(C)nc23)cc1F, C#Cc1ccc(NC(=O)c2cnn3c(C)cc(C)nc23)cc1, Cc1cc(C)n2ncc(C(=O)Nc3ccc4c(c3)OCCO4)c2n1, Cc1cc(C)n2ncc(C(=O)NC3CCC(C(C)(C)C)CC3)c2n1 (configuration not stated), Cc1cc(C)n2ncc(C(=O)Nc3ccc(C(F)(F)F)cc3)c2n1, CC(=O)c1ccc(NC(=O)c2cnn3c(C)cc(C)nc23)cc1, Cc1cc(C)n2ncc(C(=O)Nc3ccc(C(C)(C)C)cc3)c2n1, Cc1cc(C)n2ncc(C(=O)Nc3cccc(C#N)c3)c2n1, Cc1cc(C)n2ncc(C(=O)Nc3ccc(Br)cc3)c2n1, Cc1cc(C)n2ncc(C(=O)Nc3ccc4c(c3)CCC4)c2n1, Cc1cc(C)n2ncc(C(=O)N3CCCC3)c2n1, O=C(Nc1cnn(Cc2ccc(F)cc2)c1)c1cnn2c(C(F)F)cc(-c3ccccc3)nc12, Cc1cc(C)n2ncc(C(=O)NC(C)C)c2n1, CC(=O)Nc1ccc(NC(=O)c2cnn3c(C)cc(C)nc23)cc1, Cc1cc(C)n2ncc(C(=O)Nc3ccncc3)c2n1, Cc1ccc(NC(=O)c2cnn3c(C)cc(C)nc23)c(C)c1, Cc1cc(C)n2ncc(C(=O)NCc3ccco3)c2n1, Cc1cc(C)n2ncc(C(=O)Nc3cccc(C(F)(F)F)c3)c2n1, Cc1cc(C)n2ncc(C(=O)Nc3ccccc3)c2n1, CC(=O)Nc1ccccc1NC(=O)c1cnn2c(C)cc(C)nc12, COc1cc(NC(=O)c2cnn3c(C)cc(C)nc23)cc(OC)c1OC, Cc1ccc(NC(=O)c2cnn3c(C)cc(C)nc23)cc1, Cc1cc(C)n2ncc(C(=O)NC3CCCCC3)c2n1, Cc1cc(C)n2ncc(C(=O)Nc3ccc(C)c(C)c3)c2n1, Cc1cc(C)n2ncc(C(=O)NCc3ccccc3)c2n1, COc1ccc(NC(=O)c2cnn3c(C)cc(C)nc23)cc1Cl, COc1ccc(NC(=O)c2cnn3c(C)cc(C)nc23)cc1, CNC(=O)c1cnn2c(C)cc(C)nc12, CCc1ccc(NC(=O)c2cnn3c(C)cc(C)nc23)cc1, Cc1cccc(NC(=O)c2cnn3c(C)cc(C)nc23)c1
